The supplement of paper PMC11732987, “Enantioselective OTUD7B fragment discovery through chemoproteomics screening and high-throughput optimisation” (Communications Chemistry, 2025)

How the values were obtained:
Assay in all cases: log2 ratio of Biotin-Ahx-Ub-VS probe labelling (compound/DMSO); higher = less target engagement, active = hit call of the paper (q ≤ 0.05, log2 ratio ≤ -1)
Settings in all cases: treatment time: 3 h
[1] = compound: ClCC(=O)N[C@H]1CCCc2ccccc12
Outline: (§1)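 These values are averaged ratios of compound to vehicle, tested by unpaired t-test. HEK293T lysate (495 µg per sample) was preincubated in triplicate with compound across a concentration series or vehicle for 3 h and then with Biotin-Ahx-Ub-VS at 0.5 µM final for 1 h. Deubiquitinases carrying the probe were NeutrAvidin-enriched, digested with LysC and trypsin, and measured by diaPASEF LC-MS/MS. Ratios are expressed as log2 from global-median-normalised Spectronaut label-free quantities, and only proteins with two or more unique peptides were included.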

[2] = compound: CCC1N(CCc2cc(OC)c(Cl)cc12)C(=O)CCl
Outline: (§2)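 Compound at 50 or 200 µM, or DMSO, was applied for 3 h in triplicate to HEK293T lysate (495 µg per sample, Tris/CHAPS/IGEPAL buffer with protease inhibitors), after which Biotin-Ahx-Ub-VS was added at 0.5 µM final for 1 h. The labelled DUBs were pulled down with NeutrAvidin, digested with LysC and trypsin, and run by diaPASEF LC-MS/MS. Ratios are averaged base-two logs of compound over DMSO from median-normalised label-free quantities by unpaired t-test, counting only proteins with at least 2 unique peptides.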

[3] = compound: CCCC1N(CCc2cc(OC)c(OC)cc12)C(=O)CCl
Outline: as §2

[4] = compound: CCC1N(CCc2sccc12)C(=O)CCl
Outline: as §2

[5] = compound: CN1c2ccccc2C(CS1(=O)=O)NC(=O)CCl
Outline: as §2

[6] = compound: Cl.ClCC(=O)N1CCc2ncncc2C1
Outline: as §2

[7] = compound: Cl.Cn1ncc2C(CCCc12)NC(=O)CCl
Outline: as §2

[8] = compound: ClCC(=O)NC1CCOc2ccccc12
Outline: as §2

[9] = compound: ClCC(=O)NC1CCCc2ccccc12
Outline: as §1

[10] = compound: ClCC(=O)N[C@@H]1CCCc2ccccc12
Outline: as §1

Measured: log2 ratio of Biotin-Ahx-Ub-VS probe labelling

USP12 (UniProt O75317)
UniProt O75317, sequence (O75317 whole entry): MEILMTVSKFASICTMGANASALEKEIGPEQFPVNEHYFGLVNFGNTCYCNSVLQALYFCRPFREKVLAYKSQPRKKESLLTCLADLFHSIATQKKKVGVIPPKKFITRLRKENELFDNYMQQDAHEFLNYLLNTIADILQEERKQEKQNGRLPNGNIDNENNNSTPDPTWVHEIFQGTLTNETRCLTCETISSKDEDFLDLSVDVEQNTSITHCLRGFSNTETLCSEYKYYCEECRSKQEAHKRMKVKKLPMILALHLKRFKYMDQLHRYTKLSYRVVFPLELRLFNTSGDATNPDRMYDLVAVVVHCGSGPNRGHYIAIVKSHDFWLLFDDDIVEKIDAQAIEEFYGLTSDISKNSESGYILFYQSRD
inactive: [1]; compound concentration: 3.13uM 0.0603 | [1]; compound concentration: 6.25uM 0.103 | [1]; compound concentration: 12.5uM -0.0251 | [1]; compound concentration: 25uM -0.184 | [1]; compound concentration: 50uM -0.474 | [1]; compound concentration: 100uM -0.242 | [1]; compound concentration: 200uM -0.748 | [2]; compound concentration: 50uM -0.0261 | [2]; compound concentration: 200uM -0.904 | [3]; compound concentration: 50uM -0.303 | [3]; compound concentration: 200uM -0.368

USP22 (UniProt Q9UPT9)
UniProt Q9UPT9, sequence (Q9UPT9 whole entry): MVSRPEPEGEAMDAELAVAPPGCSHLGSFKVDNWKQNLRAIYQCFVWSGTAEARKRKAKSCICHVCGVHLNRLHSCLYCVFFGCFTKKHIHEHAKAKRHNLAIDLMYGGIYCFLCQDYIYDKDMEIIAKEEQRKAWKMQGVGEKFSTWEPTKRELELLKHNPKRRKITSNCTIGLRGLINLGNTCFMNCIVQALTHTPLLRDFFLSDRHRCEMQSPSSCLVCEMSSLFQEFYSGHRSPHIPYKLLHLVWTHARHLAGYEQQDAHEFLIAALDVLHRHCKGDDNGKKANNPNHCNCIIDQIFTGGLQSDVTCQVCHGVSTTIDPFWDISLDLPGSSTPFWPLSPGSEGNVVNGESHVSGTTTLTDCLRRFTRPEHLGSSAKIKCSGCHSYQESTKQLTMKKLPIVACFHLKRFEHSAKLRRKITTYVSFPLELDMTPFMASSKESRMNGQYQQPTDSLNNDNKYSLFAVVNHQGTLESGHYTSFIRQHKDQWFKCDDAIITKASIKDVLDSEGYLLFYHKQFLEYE
inactive: [4]; compound concentration: 50uM -0.0676 | [4]; compound concentration: 200uM -0.0769 | [5]; compound concentration: 50uM -0.0879 | [5]; compound concentration: 200uM -0.227 | [6]; compound concentration: 50uM 0.165 | [6]; compound concentration: 200uM -0.284 | [7]; compound concentration: 50uM 0.167 | [7]; compound concentration: 200uM -0.0888 | [8]; compound concentration: 50uM 0.0839 | [8]; compound concentration: 200uM -0.0221 | [9]; compound concentration: 0.78uM -0.256 | [9]; compound concentration: 1.56uM -0.271 | [9]; compound concentration: 3.13uM -0.269 | [9]; compound concentration: 6.25uM -0.318 | [9]; compound concentration: 12.5uM -0.0891 | [9]; compound concentration: 25uM -0.169 | [9]; compound concentration: 50uM -0.192 | [9]; compound concentration: 100uM -0.263 | [9]; compound concentration: 200uM -0.376 | [10]; compound concentration: 0.78uM -0.254 | [10]; compound concentration: 1.56uM -0.18 | [10]; compound concentration: 3.13uM -0.341 | [10]; compound concentration: 6.25uM -0.0166 | [10]; compound concentration: 12.5uM -0.101 | [10]; compound concentration: 25uM -0.166 | [10]; compound concentration: 50uM -0.259 | [10]; compound concentration: 100uM -0.0453 | [10]; compound concentration: 200uM -0.238 | [1]; compound concentration: 0.78uM -0.107 | [1]; compound concentration: 1.56uM -0.258 | [1]; compound concentration: 3.13uM -0.171 | [1]; compound concentration: 6.25uM -0.0996 | [1]; compound concentration: 12.5uM -0.17 | [1]; compound concentration: 25uM -0.0497 | [1]; compound concentration: 50uM -0.0246 | [1]; compound concentration: 100uM -0.0113 | [1]; compound concentration: 200uM -0.194 | [2]; compound concentration: 50uM -0.141 | [2]; compound concentration: 200uM -0.349 | [3]; compound concentration: 50uM -0.229 | [3]; compound concentration: 200uM -0.475
